From article PMC5540273 (PLoS ONE, 2017)

These compounds were tested on RET.
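Further: kd values determined as follow-up on hits from a single-replicate KINOMEscan panel screen.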

| Structure (SMILES) | Kd |
| --- | --- |
| COc1cc2c(Nc3cccc(NC(=O)c4ccccc4)c3)ncnc2cc1OCCCN1CCOCC1 [GSK223810] | 110 nM |
| Cl.O=S(=O)(c1cccc(F)c1)c1ccc(Nc2ncnc3cc(Br)sc23)cc1Cl [GSK306886] | > 10000 nM |
| O=c1cc(N2CCOCC2)nc2n(Cc3cccc(Cl)c3)ccn12 [GSK2296823] | > 10000 nM |
| Nc1n[nH]c2nnc(-c3ccccc3)cc12 [SB-517389] | > 10000 nM |

The compounds below were run on RIPK2.

| Structure (SMILES) | Kd |
| --- | --- |
| Oc1ccc2ncnc(Nc3ccc(OCc4ccccc4)cc3)c2c1 [GI262866] | 8.1 nM |
| CCc1nc(-c2cccc(N(C)S(=O)(=O)c3ccccc3)c2)c(-c2ccnc(Nc3ccc(N4CCN(C(C)=O)CC4)nc3)n2)s1 [GSK1645895] | 130 nM |
| O=C(Nc1ccccc1)Nc1ccc(Oc2ccc3nccn3n2)cc1 | > 10000 nM |
| COc1cc2ncnc(Nc3ccc(OCc4ccccc4Br)c(Cl)c3)c2cc1OC.Cl [GI261590] | 410 nM |
